# Experimental data published in the supplement of paper PMC10849652.
# Of roughly 7,900 targets only a part is listed; those with a hit were picked by preference. About 0.6% of all pairs of compound and target were hits. Unmarked numbers belong to inactive results.
# Experiments:
# Experiment in all cases: log2 fold change, soluble protein after heating vs DMSO (PISA); higher = thermal stabilisation; K562 cells, 10 uM, 30 min; active = over 0.2 and 3.5 SD of the protein, either way, in both replicates (recomputed)
# [1] = compound: CC[C@@H]1C(=O)N(C)c2cnc(Nc3ccc(C(=O)NC4CCN(C)CC4)cc3OC)nc2N1C1CCCC1
# Outline: (§1)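 Quantification of soluble protein used TMTpro 16plex LC-MS/MS, with channel sums equalised. Samples were the supernatant after 21,000xg for 90 min of pooled aliquots from K562 cells (2×10^6 cells/mL) treated with 10 μM compound for 30 min, heated for 3 min over 48°C-58°C, and extracted in PBS with 0.5% NP-40 at 4°C. Values, from duplicates, describe thermal stability against control samples on a log2 fold-change scale.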
# volasertib = compound: CC[C@@H]1C(=O)N(C)c2cnc(Nc3ccc(C(=O)N[C@H]4CC[C@H](N5CCN(CC6CC6)CC5)CC4)cc3OC)nc2N1C(C)C [volasertib]
# Outline: as §1
# [2] = compound: CC[C@H](C)N1C=C(C2=C(C=C(C=C21)C3=CN=C(C=C3)N4CCNCC4)C(=O)NCC5=C(C=C(NC5=O)C)C)C
# Outline: as §1
# epoxomicin = compound: CC[C@H](C)[C@@H](C(=O)N[C@@H]([C@@H](C)O)C(=O)N[C@@H](CC(C)C)C(=O)[C@]1(CO1)C)NC(=O)[C@H]([C@@H](C)CC)N(C)C(=O)C [epoxomicin]
# Outline: as §1
# [3] = compound: CCn1c(C(=O)N(C2CC2)C2CC2)cc2c3c(ncn3C)c(Nc3cc(C)n(C)n3)nc21
# Outline: as §1
# [4] = compound: CCn1cc(-c2ccnc3[nH]c(-c4cccc(CN(C)C)c4)cc23)c(-c2ccc(NC(=O)N(C)C)cc2)n1
# Outline: as §1
# [5] = compound: CN(C)CC(=O)Nc1ccc2[nH]c(=O)c3ccccc3c2c1
# Outline: as §1
# rosiglitazone = compound: CN(CCOC1=CC=C(C=C1)C[C@H]2C(=O)NC(=O)S2)C3=CC=CC=N3 (racemic) [rosiglitazone]
# Outline: as §1
# [6] = compound: CN1C2=C(C3=C1C(=O)N(N=C3)CC4=CC(=CC=C4)N)SC(=C2)S(=O)C
# Outline: as §1
# [7] = compound: CN1CCC(CNc2ccc3ncc(-c4cccc(OC(F)(F)F)c4)n3n2)CC1
# Outline: as §1
# saracatinib = compound: CN1CCN(CCOc2cc(OC3CCOCC3)c3c(Nc4c(Cl)ccc5c4OCO5)ncnc3c2)CC1 [saracatinib]
# Outline: as §1
# sotrastaurin = compound: CN1CCN(c2nc(C3=C(c4c[nH]c5ccccc45)C(=O)NC3=O)c3ccccc3n2)CC1 [sotrastaurin]
# Outline: as §1
# alvocidib = compound: CN1CC[C@H](c2c(O)cc(O)c3c(=O)cc(-c4ccccc4Cl)oc23)[C@H](O)C1 [alvocidib]
# Outline: as §1
# Tubastatin A = compound: CN1CCc2c(c3ccccc3n2Cc2ccc(C(=O)NO)cc2)C1 [Tubastatin A]
# Outline: as §1
# [8] = compound: CNC(=O)C1=CC=CC=C1NC2=NC(=NC=C2Cl)NC3=C(C=C(C=C3)N4CCOCC4)OC
# Outline: as §1
# defactinib = compound: CNC(=O)c1ccc(Nc2ncc(C(F)(F)F)c(NCc3nccnc3N(C)S(C)(=O)=O)n2)cc1 [defactinib]
# Outline: as §1
# rucaparib = compound: CNCc1ccc(-c2[nH]c3cc(F)cc4c3c2CCNC4=O)cc1 [rucaparib]
# Outline: as §1
# [9] = compound: CNc1nc(-c2ccc3c(N)n[nH]c3c2)cc(N2C[C@@H](C(=O)NC3CCCCC3)CC[C@H]2C)n1
# Outline: as §1
# encorafenib = compound: COC(=O)N[C@@H](C)CNc1nccc(-c2cn(C(C)C)nc2-c2cc(Cl)cc(NS(C)(=O)=O)c2F)n1 [encorafenib]
# Outline: as §1
# [10] = compound: COC(=O)[C@H](CCSC)NC(=O)C1=C(C=C(C=C1)NC[C@H](CS)N)C2=CC=CC=C2
# Outline: as §1
# Chain of UniProt Q92615 (Q92615 whole entry, looked up): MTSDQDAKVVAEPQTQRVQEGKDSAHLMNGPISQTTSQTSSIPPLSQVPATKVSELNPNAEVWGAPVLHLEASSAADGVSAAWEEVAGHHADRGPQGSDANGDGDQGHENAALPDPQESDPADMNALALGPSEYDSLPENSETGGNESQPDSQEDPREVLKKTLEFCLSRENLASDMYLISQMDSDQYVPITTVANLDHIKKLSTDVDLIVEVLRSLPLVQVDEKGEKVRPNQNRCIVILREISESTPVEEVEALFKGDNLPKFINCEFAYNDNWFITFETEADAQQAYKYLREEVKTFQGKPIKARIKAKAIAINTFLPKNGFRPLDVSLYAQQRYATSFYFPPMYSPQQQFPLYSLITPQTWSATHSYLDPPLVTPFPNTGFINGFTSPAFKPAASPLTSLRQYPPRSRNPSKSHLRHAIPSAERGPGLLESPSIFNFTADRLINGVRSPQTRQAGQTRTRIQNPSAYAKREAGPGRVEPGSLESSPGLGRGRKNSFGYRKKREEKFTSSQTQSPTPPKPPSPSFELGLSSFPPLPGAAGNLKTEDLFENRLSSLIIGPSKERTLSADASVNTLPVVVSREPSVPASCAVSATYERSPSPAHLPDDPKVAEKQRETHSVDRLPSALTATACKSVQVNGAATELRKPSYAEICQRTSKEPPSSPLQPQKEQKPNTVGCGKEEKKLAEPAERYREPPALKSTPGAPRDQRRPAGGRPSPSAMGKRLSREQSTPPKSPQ
# Chain of UniProt Q8IW41 (Q8IW41 whole entry, looked up): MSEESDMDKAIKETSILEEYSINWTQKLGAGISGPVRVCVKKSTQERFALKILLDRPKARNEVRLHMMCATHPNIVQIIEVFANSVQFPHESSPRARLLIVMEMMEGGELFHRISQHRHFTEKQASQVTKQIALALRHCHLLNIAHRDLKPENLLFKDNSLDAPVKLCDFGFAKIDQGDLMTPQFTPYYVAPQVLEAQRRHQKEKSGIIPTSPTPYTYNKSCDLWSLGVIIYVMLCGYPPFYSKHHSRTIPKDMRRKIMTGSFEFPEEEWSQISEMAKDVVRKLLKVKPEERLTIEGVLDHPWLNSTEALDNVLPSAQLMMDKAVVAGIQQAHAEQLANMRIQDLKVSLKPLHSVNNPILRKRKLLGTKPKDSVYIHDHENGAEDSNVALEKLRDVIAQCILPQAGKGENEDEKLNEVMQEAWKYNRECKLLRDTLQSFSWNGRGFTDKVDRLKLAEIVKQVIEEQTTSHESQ
# Chain of UniProt O14880 (O14880 whole entry, looked up): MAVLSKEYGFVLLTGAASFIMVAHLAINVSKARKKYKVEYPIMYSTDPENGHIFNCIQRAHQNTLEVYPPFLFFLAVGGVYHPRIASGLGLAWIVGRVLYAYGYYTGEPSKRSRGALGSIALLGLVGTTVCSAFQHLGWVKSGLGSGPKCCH
# Chain of UniProt Q86WA8 (Q86WA8 whole entry, looked up): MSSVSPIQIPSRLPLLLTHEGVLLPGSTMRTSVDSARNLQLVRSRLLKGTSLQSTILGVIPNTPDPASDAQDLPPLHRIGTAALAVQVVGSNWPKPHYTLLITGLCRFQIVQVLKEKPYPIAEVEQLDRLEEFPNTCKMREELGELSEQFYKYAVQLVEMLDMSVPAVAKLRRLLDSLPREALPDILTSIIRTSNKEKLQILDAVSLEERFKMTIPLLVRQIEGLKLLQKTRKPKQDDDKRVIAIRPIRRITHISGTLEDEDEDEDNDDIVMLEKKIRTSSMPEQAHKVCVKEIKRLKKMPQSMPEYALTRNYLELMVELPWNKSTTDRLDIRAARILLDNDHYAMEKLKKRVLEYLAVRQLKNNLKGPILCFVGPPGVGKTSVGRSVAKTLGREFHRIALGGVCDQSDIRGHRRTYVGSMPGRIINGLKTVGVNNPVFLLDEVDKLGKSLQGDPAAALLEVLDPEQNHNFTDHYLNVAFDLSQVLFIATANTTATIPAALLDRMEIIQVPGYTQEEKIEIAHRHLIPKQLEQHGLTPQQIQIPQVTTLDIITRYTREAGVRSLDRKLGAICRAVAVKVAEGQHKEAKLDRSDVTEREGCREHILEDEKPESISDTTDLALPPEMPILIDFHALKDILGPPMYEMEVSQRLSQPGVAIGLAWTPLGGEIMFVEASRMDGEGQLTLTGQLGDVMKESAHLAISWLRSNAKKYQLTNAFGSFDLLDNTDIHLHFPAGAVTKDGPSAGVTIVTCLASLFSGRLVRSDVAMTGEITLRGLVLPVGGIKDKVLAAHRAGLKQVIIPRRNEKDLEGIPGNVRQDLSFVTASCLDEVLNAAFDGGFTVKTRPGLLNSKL
# Chain of UniProt P18065 (P18065 whole entry, looked up): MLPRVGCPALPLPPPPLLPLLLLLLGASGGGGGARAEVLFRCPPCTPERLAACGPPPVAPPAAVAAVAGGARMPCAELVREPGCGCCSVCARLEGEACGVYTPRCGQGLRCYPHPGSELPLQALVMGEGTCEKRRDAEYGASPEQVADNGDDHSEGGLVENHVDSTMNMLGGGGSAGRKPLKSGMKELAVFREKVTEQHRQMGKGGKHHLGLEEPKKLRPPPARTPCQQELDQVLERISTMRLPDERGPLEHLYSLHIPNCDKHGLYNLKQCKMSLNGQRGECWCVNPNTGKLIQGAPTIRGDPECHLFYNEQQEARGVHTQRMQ
# Chain of UniProt Q16891 (Q16891 whole entry, looked up): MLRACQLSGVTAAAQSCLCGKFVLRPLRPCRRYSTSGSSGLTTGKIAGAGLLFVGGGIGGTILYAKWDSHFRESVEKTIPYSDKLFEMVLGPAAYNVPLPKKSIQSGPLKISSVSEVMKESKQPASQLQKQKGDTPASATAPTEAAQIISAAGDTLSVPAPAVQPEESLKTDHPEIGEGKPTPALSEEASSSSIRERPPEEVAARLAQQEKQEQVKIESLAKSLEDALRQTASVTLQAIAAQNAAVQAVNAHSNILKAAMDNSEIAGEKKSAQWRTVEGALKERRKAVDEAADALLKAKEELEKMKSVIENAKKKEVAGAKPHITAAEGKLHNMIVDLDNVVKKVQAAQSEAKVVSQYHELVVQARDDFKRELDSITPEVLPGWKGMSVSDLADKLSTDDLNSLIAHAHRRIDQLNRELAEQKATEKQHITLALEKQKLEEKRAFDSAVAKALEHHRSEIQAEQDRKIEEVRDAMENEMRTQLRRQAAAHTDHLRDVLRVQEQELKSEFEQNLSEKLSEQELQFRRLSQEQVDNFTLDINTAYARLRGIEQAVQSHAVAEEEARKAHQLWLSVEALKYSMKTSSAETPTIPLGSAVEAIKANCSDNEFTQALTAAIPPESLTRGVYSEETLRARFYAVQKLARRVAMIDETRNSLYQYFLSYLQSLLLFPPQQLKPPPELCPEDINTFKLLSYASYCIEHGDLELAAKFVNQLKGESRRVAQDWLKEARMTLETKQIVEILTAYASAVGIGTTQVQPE
# Chain of UniProt Q8N108 (Q8N108 whole entry, looked up): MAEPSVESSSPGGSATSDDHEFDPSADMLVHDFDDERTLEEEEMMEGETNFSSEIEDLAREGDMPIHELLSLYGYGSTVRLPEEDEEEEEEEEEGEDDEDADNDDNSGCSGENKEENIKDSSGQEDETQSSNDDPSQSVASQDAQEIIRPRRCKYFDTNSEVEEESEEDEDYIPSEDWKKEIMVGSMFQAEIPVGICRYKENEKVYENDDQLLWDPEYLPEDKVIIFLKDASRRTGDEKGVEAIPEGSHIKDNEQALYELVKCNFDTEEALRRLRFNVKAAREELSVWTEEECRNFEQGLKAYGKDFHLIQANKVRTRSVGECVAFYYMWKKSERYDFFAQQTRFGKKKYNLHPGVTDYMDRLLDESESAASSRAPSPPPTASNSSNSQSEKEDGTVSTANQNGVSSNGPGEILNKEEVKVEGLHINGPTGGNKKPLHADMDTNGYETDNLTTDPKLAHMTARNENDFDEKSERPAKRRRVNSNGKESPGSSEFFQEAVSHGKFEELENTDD
# Chain of UniProt Q86X29 (Q86X29 whole entry, looked up): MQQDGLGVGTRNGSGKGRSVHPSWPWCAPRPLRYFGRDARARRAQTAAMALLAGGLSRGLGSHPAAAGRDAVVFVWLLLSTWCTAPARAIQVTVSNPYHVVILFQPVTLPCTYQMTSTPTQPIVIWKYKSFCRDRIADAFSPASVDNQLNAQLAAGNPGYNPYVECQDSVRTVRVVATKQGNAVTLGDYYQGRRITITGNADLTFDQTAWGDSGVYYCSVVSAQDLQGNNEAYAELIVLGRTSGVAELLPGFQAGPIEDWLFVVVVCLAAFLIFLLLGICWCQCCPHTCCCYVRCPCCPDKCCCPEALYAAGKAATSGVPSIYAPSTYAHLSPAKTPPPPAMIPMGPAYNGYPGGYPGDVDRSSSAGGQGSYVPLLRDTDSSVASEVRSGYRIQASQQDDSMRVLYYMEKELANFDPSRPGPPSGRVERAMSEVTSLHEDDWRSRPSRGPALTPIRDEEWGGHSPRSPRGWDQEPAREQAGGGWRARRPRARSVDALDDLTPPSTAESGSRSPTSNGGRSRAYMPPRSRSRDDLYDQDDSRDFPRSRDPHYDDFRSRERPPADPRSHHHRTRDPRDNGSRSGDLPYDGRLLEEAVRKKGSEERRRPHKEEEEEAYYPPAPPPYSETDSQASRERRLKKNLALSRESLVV
# Chain of UniProt P01116 (P01116 whole entry, looked up): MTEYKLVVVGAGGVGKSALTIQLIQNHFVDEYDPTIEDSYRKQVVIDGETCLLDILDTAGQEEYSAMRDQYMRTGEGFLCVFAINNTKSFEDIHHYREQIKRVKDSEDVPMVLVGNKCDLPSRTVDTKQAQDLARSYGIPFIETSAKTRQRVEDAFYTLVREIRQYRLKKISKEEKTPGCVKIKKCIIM
Target,log2 fold change [1],log2 fold change (volasertib),log2 fold change [2],log2 fold change (epoxomicin),log2 fold change [3],log2 fold change [4],log2 fold change [5],log2 fold change (rosiglitazone),log2 fold change [6],log2 fold change [7],log2 fold change (saracatinib),log2 fold change (sotrastaurin),log2 fold change (alvocidib),log2 fold change (Tubastatin A),log2 fold change [8],log2 fold change (defactinib),log2 fold change (rucaparib),log2 fold change [9],log2 fold change (encorafenib),log2 fold change [10]
MIER1 isoform 12 (UniProt Q8N108),-0.032,-0.102,0.066,0.02,-0.039,-0.095,-0.033,-0.027,-0.077,-0.107,0.026,-0.024,-0.079,0.297 (active),-0.058,-0.13,-0.01,-0.056,-0.004,0.017
IPO9 (UniProt Q96P70),-0.227 (active),-0.611 (active),-0.003,-0.031,0.03,0.034,0.009,0.018,-0.007,-0.077,0.036,-0.13,-0.08,-0.02,0.034,-0.106,-0.051,-0.136,0.056,0
IGFBP2 (UniProt P18065),-0.319,-0.614,-0.167,-0.707,-0.275,0.158,0.003,0.083,0.323,-0.638,-0.049,0.223,0.212,-0.032,-0.06,0.134,0.003,-0.148,0.028,-0.053
MAP3K4 isoform 2 (UniProt Q9Y6R4),0.141,0.398 (active),-0.013,0.007,0,-0.519 (active),0.013,0.018,-0.018,0.024,0.077,0.034,-0.093,-0.038,0.153,-0.008,0.006,-0.002,-0.023,0.029
IMMT isoform 2 (UniProt Q16891),-0.043,-0.046,-0.002,-0.052,0.074,-0.031,0.086,-0.009,0.067,0.249,-0.069,-0.036,-0.071,-0.076,0.131,0.029,0.023,-0.111,0.017,0.067
KRAS isoform 2 (UniProt P01116),0.08,0.026,-0.047,0.027,-0.007,-0.073,0,0.038,0.062,0.141,0.039,0.045,-0.062,-0.036,0.027,0.013,-0.028,0.011,0.043,0.02
LYN (UniProt P07948),-0.016,-0.023,0.033,0.039,0.037,-0.095,-0.024,-0.009,0.144,-0.03,-0.198,-0.08,0,0.026,-0.287,-0.174,0.13,-0.022,0.009,0.038
LTN1 isoform 3 (UniProt O94822),-0.16,-0.459 (active),0.079,-0.012,-0.075,-0.019,0.043,0.05,0.06,-0.498 (active),-0.016,-0.114,-0.042,0.196,0.01,-0.114,0.158,-0.012,0.047,-0.057
MGST3 (UniProt O14880),-0.005,0.048,-0.107,-0.016,0.066,-0.047,-0.017,-0.043,-0.027,0.097,0.037,0.064,0.021,-0.01,-0.029,0.012,-0.027,-0.028,-0.033,0.053
LIAS (UniProt O43766),0.051,0.055,-0.021,-0.011,0.027,-0.044,-0.043,0.003,-0.052,0.057,0.049,0.271 (active),0.065,-0.056,0.029,0.018,0.017,-0.027,0,0.022
MAPKAPK5 (UniProt Q8IW41),0.009,-0.007,-0.023,0.045,-0.092,-0.132,-0.123,-0.046,-0.112,-0.033,0.008,-0.028,0.062,0.036,-0.02,-0.032,0.095,-0.039,-0.016,0
LEMD2 (UniProt Q8NC56),-0.212,-0.422 (active),0.034,-0.002,-0.02,0.028,0.091,0.023,-0.006,-0.338 (active),-0.048,0.004,0.061,0.014,-0.058,-0.126,0.11,0.041,0.023,0.013
LONP2 (UniProt Q86WA8),0.141,0.16,0.063,0.336,-0.032,0.034,-0.106,0.05,0.054,0.17,0.006,0.003,-0.029,0.135,0,-0.12,0.067,-0.079,0.13,0.007
LARP4B (UniProt Q92615),0.025,-0.15,0.061,-0.037,-0.052,0.073,0.034,-0.02,0.096,-0.218,-0.009,-0.083,0.004,-0.033,-0.025,-0.037,0.273,0.02,0.094,0.032
LSR (UniProt Q86X29),0.109,0.068,-0.02,-0.021,-0.013,0.011,-0.033,0.011,-0.001,0.214 (active),-0.003,0.023,-0.018,0.012,-0.074,-0.053,-0.023,0.095,0.042,0.031
KDM5D isoform 3 (UniProt Q9BY66),-0.305,-0.404,0.032,0.163,-0.01,0.034,0.223,0.108,-0.14,-0.059,-0.063,0.078,-0.193,-0.451 (active),0.026,-0.357,0.067,-0.078,0.198,-0.05
